Measurements reported in PubChem BioAssay (NCATS).
Values joined by “and” are separate entries in the source; they are usually repeats but may differ in a detail not shown here. Equal entries are not always repeated. Results filed as inconclusive are left out. Active and inactive are the calls of the source. Unless noted, calls come from the whole dose curve; as a rule, active = well fitted curve in the direction sought with a large enough effect; inconclusive = small, poorly fitted or top-dose-only effect, or another doubt; inactive = no such curve, though single readings can be large; an effect the other way counts as inactive or inconclusive.

What was measured:
[1] = biological target: Cytochrome P450 1A2 (Homo sapiens) (UniProt P05177); experiment: p450-cyp1a2 (AID 410; calls by dose curve;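 note: -100% = full effect of reference inhibitor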)
Outline: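 Human CYP1A2 (20nM) demethylated Luciferin-ME at its Km (100uM) in 100mM KPO4. After 10 min compound preincubation, NADPH regeneration ran the reaction 60 min at room temperature. Luciferin was read by luminescence, normalized to 57 uM furafylline.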

[2] = biological target: Glucocorticoid receptor (Homo sapiens) (UniProt P04150); experiment: GR-GFP Redistribution (AID 450;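 active = compounds whose dose series gives a full or clear partial fitted curve of increased nuclear translocation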; note: potency is the fitted concentration of half-maximal effect); details: U2OS GR-GFP nuclear translocation, laser cytometry, 2 h
[3] = biological target: Mitogen-activated protein kinase 10 (Mus musculus) (UniProt Q61831); experiment: JNK3 AlphaScreen Assay (AID 530; active = well fitted curve in either direction with a large enough effect, not every such curve was filed as active;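 note: kinase came from lysate of stimulated human HepG2 cells; signal reports phosphorylation of biotinylated GST-cJun 1-79 at Ser73 with 10 µM ATP; % is set by controls: 0 for no effect and ±100 for the full control effect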)
Outline: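 JNK3 came from HepG2 lysates pre-activated with IL-1beta and TNF-alpha and phosphorylated biotinylated GST-cJun (1-79) at 10 uM ATP, pH 7.6, room temperature. Compounds were titrated. AlphaScreen signal used anti-phospho-cJun (Ser73) antibody.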

[4] = biological target: 3',5'-cyclic-AMP phosphodiesterase 4B (Homo sapiens) (UniProt Q07343); experiment: qHTS Assay for Inhibitors of PDE-IV (AID 607; active = well fitted activation curve with a large enough effect in the main read-out, with a control signal flat, not every such curve was filed as active; note: % of control where 0% means no effect)
Outline: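 Live HEK293 cells with a modified cyclic nucleotide-gated (CNG) channel report intracellular cAMP via membrane-potential dye fluorescence (ex 535/em 590 nm). Endogenous PDE-IV was targeted. Compounds were tested at up to 22.9 uM final; RO 20-1724 100 uM served as control.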

[5] = biological target: Cytochrome P450 2C19 (Homo sapiens) (UniProt P33261); experiment: qHTS Assay for Inhibitors and Substrates of Cytochrome P450 2C19 (AID 899); note: % is set by controls: 0 for no effect and ±100 for the full control effect; nearly all actives have a fitted effect of over 60% in size
Outline: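 Human CYP2C19 (5nM) with Luciferin-H EGE at 10uM (its KM) in 50mM KPO4 was preincubated with compound for 10 min at 37C. NADPH regeneration started a 60 min 37C reaction. Luciferin was read by luminescence, normalized to 57uM ketoconazole.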

[6] = qHTS Assay for Lipid Storage Modulators (AID 1519; calls by dose curve); details: Drosophila S3 cells, BODIPY lipid droplet/cell ratio, laser cytometry, cells loaded with oleic acid
Outline: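 Cells seeded at 5,000 per well were treated with compounds over a concentration series and loaded with oleic acid (400 uM, as added). Lipid droplet fluorescence (488 nm excitation, 500-530 nm channel) was read by laser-scanning cytometry and normalized to 20 uM Triacsin C.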

[7] = biological target: Ubiquitin carboxyl-terminal hydrolase 1 (Homo sapiens) (UniProt O94782); experiment: Inhibitors of USP1/UAF1: Pilot qHTS (AID 504865);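 note: rhodamine fluorescence freed from ubiquitin-rhodamine substrate followed over time; top concentration of the series differs between compounds; % is set by controls: 0 for no effect and ±100 for the full control effect; nearly all actives have a fitted effect of over 35% in size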
Outline: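 In 50mM HEPES pH 7.8 containing 0.5mM EDTA, 1mM TCEP, 0.1 mg/ml BSA and 0.01% Tween-20, 1nM USP1/UAF1 is exposed to compound for 15 min, then Ub-Rho (150nM final) is added and fluorescence is read over time.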

[8] = biological target: DNA dC->dU-editing enzyme APOBEC-3G (Homo sapiens) (UniProt Q9HC16); experiment: qHTS for inhibitors of Vif-A3G interactions: Validation (AID 588379); note: 0% is about no effect
Outline: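 HeLa cells stably expressing Vif and A3G-eYFP, 700 cells/well, incubated overnight at 37 deg C, then exposed to compound overnight at 37 deg C. Inhibition of Vif-mediated degradation read as increased yellow fluorescence (Ex 488/Em 500-530) by laser-scanning cytometry.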

[9] = system: Zika virus NS2B-NS3 protease; experiment: Primary screen GU AMC qHTS for Zika virus inhibitors (AID 1347154); note: nearly all actives have a fitted effect of over 70% in size;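 for activity change, negative = inhibition: 0% = no-inhibitor control and -100% = no-enzyme control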
Outline: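 Unlinked Zika NS2B hydrophilic domain/NS3 protease domain noncovalent complex (25 nM final) in 10 mM Tris-HCl pH 8.0, 0.01% Tween 20, with AMC peptide substrate. Fluorescence (ex 340, em 450 nm) change over 15 min, room temperature; percent inhibition fitted to 4-parameter Hill equation.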

[10] = NCATS anti-infectives library activity on HEK293 viability as a counter-qHTS vs the C. elegans viability qHTS (AID 1745854)
Outline: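 HEK293 cells, 1500 per well, exposed 24 hr at 37C in 5% CO2 to compounds in a 1:5 titration, up to 41.7 uM final. Viability read as CellTiter-Glo luminescence after 10 min at room temperature.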

[11] = biological target: Glutathione peroxidase 1 (Homo sapiens) (UniProt P07203); experiment: Primary qHTS Assay for Inhibitors of Recombinant Selenoprotein Glutathione Peroxidase 1 (GPX1) (AID 1845191); note: nearly all actives have a fitted effect of over 65% in size
Outline: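 Recombinant GPX1 (10 nM final) was preincubated with compound for 30 min at room temperature, then reacted with 1 mM GSH, 0.5 mM CHP, 0.5 mM NADPH and 100 nM glutathione reductase; NADPH fluorescence (340/450 nm) was read at 0 and 15 min.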

[12] = biological target: Phospholipid hydroperoxide glutathione peroxidase GPX4 (Homo sapiens) (UniProt P36969); experiment: Primary qHTS Assay for Inhibitors of Recombinant Selenoprotein Glutathione Peroxidase 4 (GPX4) (AID 1845192); details: outcome: dose series up to 50 µM unless noted; note: nearly all actives have a fitted effect of over 65% in size
Outline: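 GR-coupled readout: 100 nM GR, 1 mM GSH, 0.5 mM NADPH; NADPH fluorescence (ex 340/em 450 nm) read at t=0 and after 15 min RT. GPX4 200 nM, preincubated 30 min with compound; substrate 0.5 mM CHP.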

[13] = Stat Signaling Pathway (AID 446; active = well fitted curve in either direction with a large enough effect, not every such curve was filed as active;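 note: ME-180 cervical cancer cells given 40 pM IL-6 alongside compound; SIE-controlled beta-lactamase reporter measured as 460/530 nm FRET emission ratio; % is set by controls: 0 for no effect and ±100 for the full control effect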); details: ME-180 (cervical carcinoma) SIE beta-lactamase reporter, IL-6 stimulated, 5 h
Outline: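 IL-6/STAT signaling read in ME-180 cells via an SIE beta-lactamase reporter. Stimulus was 40 pM IL-6 (its AC50) for 5 hrs, so both activation and inhibition register.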

[14] = biological target: Glucocorticoid receptor (Homo sapiens) (UniProt P04150); experiment: GR-EFC Redistribution (AID 451; calls by dose curve; note: potency is the fitted concentration of half-maximal effect); details: CHO-K1 GR-EFC translocation, beta-gal luminescence, 2 h
Outline: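 CHO-K1 cells stably expressing nuclear-localized β-gal enzyme acceptor and GR fused C-terminally to the enzyme donor fragment; ligand-driven nuclear translocation restores β-gal by complementation. Compounds titrated up to 46 uM final, 2 h at 37 °C; luminescence read.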

[15] = biological target: Guanine nucleotide-binding protein G(i) subunit alpha-1 (Homo sapiens) (UniProt P63096); experiment: qHTS Assay for Inhibitors of RGS12 GoLoco Motif Activity (Green Fluorophore) (AID 879);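 note: 0% = labeled peptide with Gαi1 and full inhibition = labeled peptide alone without protein; negative values mean loss of peptide binding seen as reduced polarization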
Outline: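 Fluorescence polarization assay: 50 nM Gαi1 with 10 nM FITC-labeled RGS12 GoLoco peptide in 10 mM Tris pH 7.5, 150 mM NaCl, 0.1 mM GDP, 0.05% NP40, 10 min at room temperature with compound.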

[16] = biological target: Cytochrome P450 3A4 (Homo sapiens) (UniProt P08684); experiment: qHTS Assay for Inhibitors and Substrates of Cytochrome P450 3A4 (AID 884); note: % is set by controls: 0 for no effect and ±100 for the full control effect; nearly all actives have a fitted effect of over 50% in size
Outline: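 20 nM human CYP3A4 with 25 uM Luciferin-PPXE (at KM) in 200 mM KPO4, preincubated 10 min with compound; NADPH regeneration started a 60 min RT reaction. Luciferin detected by luminescence, normalized to 57 uM ketoconazole as full inhibition.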

[17] = qHTS Assay for Identification of Small Molecule Antagonists for NFkB Signaling Pathway (AID 895; active = well fitted inhibition curve with a large enough effect in the signal ratio, with a control signal flat, not every such curve was filed as active; the % refers to the signal ratio; note: % is set by controls: 0 for no effect and ±100 for the full control effect)
Outline: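 NFkB-bla ME-180 cervical carcinoma cells with beta-lactamase reporter under NFkB response element; compounds added, then TNF alpha at 10 pM final (EC50), 5 h at 37 C. LiveBLAzer substrate 2 h, room temperature; emission 460/530 nm at 405 nm excitation.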

[18] = qHTS Assay for Identification of Small Molecule Agonists for Thrombopoietin (TPO) Signaling Pathway (AID 917); note: % is set by controls: 0 for no effect and ±100 for the full control effect
Outline: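 Luminescence from a Glycoprotein IIb promoter–driven luciferase reporter served as read-out in murine Ba/F3 cells carrying the human TPO receptor. Cells, deprived of IL-3 overnight, received compounds with 26 pM TPO and were incubated 24 hrs at 37 C.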

[19] = biological target: Pyruvate kinase PKM (Homo sapiens) (UniProt P14618); experiment: qHTS Assay for Activators of Human Muscle Pyruvate Kinase (AID 954; active = well fitted curve in the direction sought with a large enough effect, not every such curve was filed as active;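 note: 0% = uninhibited enzyme and -100% = no enzyme or full thiadiazolimine inhibition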)
Outline: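 Enzyme was run at intermediate activity so both inhibitors and activators could be detected. ATP formed from ADP and PEP by 0.1 nM human PKM2 during a 1 h room-temperature incubation was quantified by coupled luciferase luminescence.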

[20] = biological target: Alpha-galactosidase A (Homo sapiens) (UniProt P06280); experiment: Counterscreen for Glucocerebrosidase Inhibitors: qHTS Assay for Human alpha-Galactosidase at pH 4.5 (AID 992); note: 0% is about no effect
Outline: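 Read-out is 4-methylumbelliferone fluorescence (365 nm excitation, 440 nm emission) after a pH 10 NaOH/glycine stop. Reactions held 2 nM enzyme and 80 uM substrate at pH 4.5 for 20 min at room temperature.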

[21] = biological target: alpha-glucosidase (Oryza sativa, rice) (UniProt Q653V4); experiment: Counterscreen for Glucocerebrosidase Inhibitors: qHTS Assay for Rice alpha-Glucosidase at pH 5.0 (AID 997);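 note: 0% = full activity with enzyme and -100% = basal without enzyme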
Outline: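 Rice alpha-glucosidase (4 nM final) with 400 uM 4-methylumbelliferyl-alpha-D-glucopyranoside in citrate buffer pH 5.0, 20 min at room temperature, stopped at pH 10; fluorescence 365/440 nm, compounds 0.7 nM–77 uM, AC50 from Hill fits.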

[22] = measured here: cell count channel max response
[23] = measured here: lipid channel max response

Glucocorticoid receptor (Homo sapiens), sequence (P04150 whole entry, looked up, the tested form may be a part): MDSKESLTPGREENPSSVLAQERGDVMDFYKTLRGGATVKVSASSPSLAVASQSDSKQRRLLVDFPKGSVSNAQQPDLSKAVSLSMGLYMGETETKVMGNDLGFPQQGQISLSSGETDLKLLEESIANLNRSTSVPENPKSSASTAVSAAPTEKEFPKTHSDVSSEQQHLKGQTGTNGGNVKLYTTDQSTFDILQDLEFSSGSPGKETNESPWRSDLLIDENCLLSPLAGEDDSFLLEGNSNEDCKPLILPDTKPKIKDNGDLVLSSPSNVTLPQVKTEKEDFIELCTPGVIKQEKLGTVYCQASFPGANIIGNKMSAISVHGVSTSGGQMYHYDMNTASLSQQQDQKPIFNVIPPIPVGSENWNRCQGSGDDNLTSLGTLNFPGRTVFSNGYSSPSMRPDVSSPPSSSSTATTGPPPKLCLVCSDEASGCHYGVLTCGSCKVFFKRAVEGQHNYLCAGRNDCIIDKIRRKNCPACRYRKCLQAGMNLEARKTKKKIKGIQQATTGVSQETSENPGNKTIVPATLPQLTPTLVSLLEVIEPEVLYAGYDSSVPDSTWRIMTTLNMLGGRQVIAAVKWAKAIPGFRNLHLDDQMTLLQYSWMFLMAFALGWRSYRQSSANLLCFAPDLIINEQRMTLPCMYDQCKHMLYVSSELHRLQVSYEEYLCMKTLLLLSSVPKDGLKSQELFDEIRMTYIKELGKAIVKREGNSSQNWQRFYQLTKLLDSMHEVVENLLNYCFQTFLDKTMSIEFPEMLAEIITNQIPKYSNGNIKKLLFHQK
3',5'-cyclic-AMP phosphodiesterase 4B (Homo sapiens), sequence (Q07343 whole entry, looked up): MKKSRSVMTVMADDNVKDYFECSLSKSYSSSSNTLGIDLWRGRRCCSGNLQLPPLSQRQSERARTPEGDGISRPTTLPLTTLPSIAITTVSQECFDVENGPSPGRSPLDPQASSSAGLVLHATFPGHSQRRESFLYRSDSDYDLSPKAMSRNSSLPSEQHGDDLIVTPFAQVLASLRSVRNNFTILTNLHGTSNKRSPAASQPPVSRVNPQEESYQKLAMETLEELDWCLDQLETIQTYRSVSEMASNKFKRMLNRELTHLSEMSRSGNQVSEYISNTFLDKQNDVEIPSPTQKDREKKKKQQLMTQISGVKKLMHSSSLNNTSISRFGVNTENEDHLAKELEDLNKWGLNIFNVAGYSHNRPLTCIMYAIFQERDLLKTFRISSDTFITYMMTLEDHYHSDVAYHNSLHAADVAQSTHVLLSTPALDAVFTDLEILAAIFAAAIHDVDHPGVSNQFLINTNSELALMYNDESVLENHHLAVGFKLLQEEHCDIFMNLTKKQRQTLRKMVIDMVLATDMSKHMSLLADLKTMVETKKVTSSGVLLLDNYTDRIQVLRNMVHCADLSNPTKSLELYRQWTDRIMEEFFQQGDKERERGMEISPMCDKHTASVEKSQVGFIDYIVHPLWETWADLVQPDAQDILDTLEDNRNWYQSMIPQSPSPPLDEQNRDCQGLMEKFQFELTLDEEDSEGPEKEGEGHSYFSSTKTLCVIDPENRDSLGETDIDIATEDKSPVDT
Ubiquitin carboxyl-terminal hydrolase 1 (Homo sapiens), sequence (O94782 whole entry, looked up): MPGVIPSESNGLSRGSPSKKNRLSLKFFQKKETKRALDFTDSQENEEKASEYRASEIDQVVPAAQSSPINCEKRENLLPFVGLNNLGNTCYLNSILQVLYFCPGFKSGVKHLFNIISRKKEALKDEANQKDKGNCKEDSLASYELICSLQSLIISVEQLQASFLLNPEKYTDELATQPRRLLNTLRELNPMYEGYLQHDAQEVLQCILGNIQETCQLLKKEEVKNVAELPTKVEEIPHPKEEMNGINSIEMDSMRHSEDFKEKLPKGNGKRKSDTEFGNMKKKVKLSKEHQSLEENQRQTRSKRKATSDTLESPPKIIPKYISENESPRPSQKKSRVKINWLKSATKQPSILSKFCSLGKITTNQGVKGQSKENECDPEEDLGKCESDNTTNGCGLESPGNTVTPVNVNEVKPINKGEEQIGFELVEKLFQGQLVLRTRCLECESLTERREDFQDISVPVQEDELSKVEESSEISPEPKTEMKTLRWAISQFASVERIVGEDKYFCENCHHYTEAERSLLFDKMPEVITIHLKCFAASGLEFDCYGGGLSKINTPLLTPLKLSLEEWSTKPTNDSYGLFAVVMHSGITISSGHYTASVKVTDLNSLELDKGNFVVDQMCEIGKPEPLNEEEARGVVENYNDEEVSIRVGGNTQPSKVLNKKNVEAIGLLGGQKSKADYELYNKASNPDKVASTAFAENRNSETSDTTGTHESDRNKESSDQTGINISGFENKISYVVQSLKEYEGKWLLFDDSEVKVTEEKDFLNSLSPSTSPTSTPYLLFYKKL
DNA dC->dU-editing enzyme APOBEC-3G (Homo sapiens), sequence (Q9HC16 whole entry, looked up): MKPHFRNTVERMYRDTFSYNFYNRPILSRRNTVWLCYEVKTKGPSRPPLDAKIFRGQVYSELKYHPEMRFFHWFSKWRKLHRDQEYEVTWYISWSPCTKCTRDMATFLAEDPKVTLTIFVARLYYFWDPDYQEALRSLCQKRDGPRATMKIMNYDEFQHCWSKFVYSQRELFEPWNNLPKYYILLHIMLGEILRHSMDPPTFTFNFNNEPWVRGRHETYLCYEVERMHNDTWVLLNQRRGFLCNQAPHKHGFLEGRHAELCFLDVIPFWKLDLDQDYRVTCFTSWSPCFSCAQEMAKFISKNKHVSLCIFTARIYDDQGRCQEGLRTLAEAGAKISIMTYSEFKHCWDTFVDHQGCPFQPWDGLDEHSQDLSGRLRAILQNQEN
Cytochrome P450 3A4 (Homo sapiens), sequence (P08684 whole entry, looked up): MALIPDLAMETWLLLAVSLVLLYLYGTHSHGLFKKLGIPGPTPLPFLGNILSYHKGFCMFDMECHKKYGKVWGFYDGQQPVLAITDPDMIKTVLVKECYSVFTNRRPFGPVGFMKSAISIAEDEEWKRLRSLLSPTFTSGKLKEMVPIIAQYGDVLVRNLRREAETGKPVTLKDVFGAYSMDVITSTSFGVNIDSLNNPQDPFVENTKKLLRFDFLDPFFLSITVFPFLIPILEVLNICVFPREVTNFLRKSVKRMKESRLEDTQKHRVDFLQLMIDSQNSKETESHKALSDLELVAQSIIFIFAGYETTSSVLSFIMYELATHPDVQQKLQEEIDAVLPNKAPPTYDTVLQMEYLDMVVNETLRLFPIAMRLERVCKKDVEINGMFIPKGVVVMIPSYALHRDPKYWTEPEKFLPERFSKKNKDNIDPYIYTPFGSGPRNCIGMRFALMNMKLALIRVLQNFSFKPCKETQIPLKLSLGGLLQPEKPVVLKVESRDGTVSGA
Phospholipid hydroperoxide glutathione peroxidase GPX4 (Homo sapiens), sequence (P36969 whole entry, looked up): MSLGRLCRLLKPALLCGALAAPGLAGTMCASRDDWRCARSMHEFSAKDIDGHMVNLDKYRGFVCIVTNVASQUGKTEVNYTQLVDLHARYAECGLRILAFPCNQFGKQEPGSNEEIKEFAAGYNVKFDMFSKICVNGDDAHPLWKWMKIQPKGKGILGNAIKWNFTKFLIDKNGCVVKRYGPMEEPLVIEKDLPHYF
Glutathione peroxidase 1 (Homo sapiens), sequence (P07203 whole entry, looked up): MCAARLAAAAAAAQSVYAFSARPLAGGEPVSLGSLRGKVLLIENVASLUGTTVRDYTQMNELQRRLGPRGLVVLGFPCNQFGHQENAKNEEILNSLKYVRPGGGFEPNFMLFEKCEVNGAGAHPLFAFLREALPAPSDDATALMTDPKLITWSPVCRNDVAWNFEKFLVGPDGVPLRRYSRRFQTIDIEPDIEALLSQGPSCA
Alpha-galactosidase A (Homo sapiens), sequence (P06280 whole entry, looked up): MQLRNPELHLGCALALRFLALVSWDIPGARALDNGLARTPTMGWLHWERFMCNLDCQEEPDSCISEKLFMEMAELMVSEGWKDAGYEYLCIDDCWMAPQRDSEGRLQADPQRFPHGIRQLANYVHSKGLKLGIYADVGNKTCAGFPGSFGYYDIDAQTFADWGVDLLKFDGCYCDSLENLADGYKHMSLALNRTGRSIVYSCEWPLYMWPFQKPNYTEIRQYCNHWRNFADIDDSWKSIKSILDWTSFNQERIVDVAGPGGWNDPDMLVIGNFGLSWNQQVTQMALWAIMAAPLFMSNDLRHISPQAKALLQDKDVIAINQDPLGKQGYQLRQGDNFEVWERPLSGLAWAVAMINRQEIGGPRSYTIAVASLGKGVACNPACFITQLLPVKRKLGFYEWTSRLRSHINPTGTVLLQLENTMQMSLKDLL
Cytochrome P450 2C19 (Homo sapiens), sequence (P33261 whole entry, looked up): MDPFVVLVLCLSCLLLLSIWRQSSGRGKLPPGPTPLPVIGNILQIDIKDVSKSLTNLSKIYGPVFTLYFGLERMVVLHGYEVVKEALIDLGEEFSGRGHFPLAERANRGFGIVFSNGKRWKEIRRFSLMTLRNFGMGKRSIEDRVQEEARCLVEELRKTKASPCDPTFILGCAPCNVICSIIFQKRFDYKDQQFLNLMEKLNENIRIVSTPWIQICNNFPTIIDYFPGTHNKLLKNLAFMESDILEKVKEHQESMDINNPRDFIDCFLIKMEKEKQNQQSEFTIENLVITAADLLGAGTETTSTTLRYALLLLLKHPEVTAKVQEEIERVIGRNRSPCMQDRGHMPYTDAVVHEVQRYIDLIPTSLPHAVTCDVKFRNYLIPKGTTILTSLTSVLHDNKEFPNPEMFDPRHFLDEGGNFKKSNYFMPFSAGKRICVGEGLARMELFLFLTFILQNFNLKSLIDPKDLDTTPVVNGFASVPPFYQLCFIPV
Guanine nucleotide-binding protein G(i) subunit alpha-1 (Homo sapiens), sequence (P63096 whole entry, looked up): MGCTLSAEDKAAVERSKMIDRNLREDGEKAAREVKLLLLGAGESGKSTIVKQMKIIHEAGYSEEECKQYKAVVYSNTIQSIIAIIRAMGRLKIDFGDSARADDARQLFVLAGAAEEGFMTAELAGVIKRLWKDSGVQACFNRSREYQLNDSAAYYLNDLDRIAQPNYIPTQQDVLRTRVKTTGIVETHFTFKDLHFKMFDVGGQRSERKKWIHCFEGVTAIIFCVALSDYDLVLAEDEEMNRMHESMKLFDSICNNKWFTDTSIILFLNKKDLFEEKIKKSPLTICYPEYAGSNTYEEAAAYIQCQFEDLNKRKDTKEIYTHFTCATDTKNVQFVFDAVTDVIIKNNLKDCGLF

NC(N)=Nc1ccc(Cl)cc1
-4.97%: max response [6, 23]
inactive: Potency [1] | Potency [2] > 46 µM | Potency [3] | Potency [4] | Potency [5] | activity change, negative = inhibition ([6]; at 57.5 µM (top of the series)) -3.61% | Potency [7] | Potency [8] | Potency [9]
-0.36%: max response [6, 22]

CN(C)/C(N)=N/C(=N)N
inactive: outcome [9] | outcome [10] | Potency [11] | outcome [12] inactive [setting not given]

CN1CCN2c3ccccc3Cc3ccccc3[C@@H]2C1
inactive: activity, negative = inhibition ([13]; at 17.2 µM (top of the series)) 2.47% | activity, negative = inhibition ([13]; at 38 µM (top of the series)) -1.53% | Potency [2] > 46 µM and > 20.6 µM | Potency [14] > 46 µM and > 20.6 µM | Potency [3] | Potency [4] | outcome [15] | Potency [16] | Potency [17] | Potency [18] | outcome [19] | outcome [20] | outcome [21] | activity change, negative = inhibition ([6]; at 25.7 µM (top of the series)) -3.71% | Potency [7] | Potency [8] | Potency [9]
-8.62%: max response [6, 23]
-3.28%: max response [6, 22]
